# High-throughput results (PubChem BioAssay)
# GLS inhibitor: qHTS for Inhibitors of Glutaminase (GLS). Glutaminase kidney isoform, mitochondrial (Homo sapiens), O94925. actives 0.21% (n = 410,000). GLS enzymatic activity, qHTS titration. Potency, µM (series often up to 45.5 µM), without a hit: top-dose activity change, negative = inhibition, usual class: inhibitors; note: % is set by controls: 0 for no effect and ±100 for the full control effect
#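 hKGA in 45 mM KH2PO4 pH 8.2, 0.02% Tween-20 with pin-transferred compounds; 1 mM L-glutamine (stock) plus glutamate oxidase/HRP/Amplex Red coupling added. Fluorescence read initially and after 30 min at RT.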
# JMJD2A Tudor inh: qHTS Assay for Inhibitors of JMJD2A-Tudor Domain; AlphaScreen JMJD2A-Tudor / H3K4me3 peptide binding; Potency, µM (doses to about 114 µM), for inactives: at the top dose activity change, negative = inhibition, hits mostly inhibitors; Lysine-specific demethylase 4A (Homo sapiens), O75164; actives 4.4% (n = 390,000); note: % is set by controls: 0 for no effect and ±100 for the full control effect; nearly all actives have a fitted effect of over 50% in size
# G9a inh: qHTS Assay for Inhibitors of Histone Lysine Methyltransferase G9a; G9a H3K9 monomethylation, AlphaScreen, 2 h; actives 8.8% (n = 350,000); Potency, µM (top dose mostly 102 µM), for the others: at the highest dose activity, negative = inhibition, hits mostly inhibitors; Histone-lysine N-methyltransferase EHMT2 (Homo sapiens), Q96KQ7; AID 504332, 2011; note: % is set by controls: 0 for no effect and ±100 for the full control effect; nearly all actives have a fitted effect of over 75% in size
# Target sequence (Q96KQ7 913-1193 limits assumed): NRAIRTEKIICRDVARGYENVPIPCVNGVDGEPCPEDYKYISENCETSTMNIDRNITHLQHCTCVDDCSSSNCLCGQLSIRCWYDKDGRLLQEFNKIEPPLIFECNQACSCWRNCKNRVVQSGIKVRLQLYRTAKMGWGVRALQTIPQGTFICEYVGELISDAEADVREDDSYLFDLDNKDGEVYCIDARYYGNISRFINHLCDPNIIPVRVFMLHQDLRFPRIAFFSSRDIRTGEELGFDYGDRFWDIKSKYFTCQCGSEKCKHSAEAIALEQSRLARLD
#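 Step 1: enzyme (final 20 nM) with compound, 15 min RT. Step 2: substrate peptide 500 nM and SAM 20 uM, 2 h RT. Step 3: anti-H3K9me1 antibody and AlphaScreen beads, 10 min, then plate read.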
# HP1b binding inh: HTS for Inhibitors of HP1-beta Chromodomain Interactions with Methylated Histone Tails; Chromobox protein homolog 1 (Homo sapiens), P83916; AlphaScreen HP1-beta / biotin-H3K9me3 peptide binding; Potency, µM (series often up to 114 µM), for the others: at the highest dose activity change, negative = inhibition, actives largely listed as inhibitors; actives 0.56% (n = 390,000); note: nearly all actives have a fitted effect of over 70% in size
# Target sequence (P83916 whole entry, looked up): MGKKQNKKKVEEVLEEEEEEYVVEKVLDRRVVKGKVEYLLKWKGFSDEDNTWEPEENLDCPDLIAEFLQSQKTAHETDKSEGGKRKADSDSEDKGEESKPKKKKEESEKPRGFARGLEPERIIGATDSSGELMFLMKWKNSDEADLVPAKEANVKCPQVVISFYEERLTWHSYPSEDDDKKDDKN
#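 Compound inhibition of the preformed complex between 50 nM HP1-beta and 50 nM biotinylated H3K9me3 peptide was read by AlphaScreen. Buffer was PBS pH 7.4 with 0.01% Tween-20. Incubations ran 30 min at room temperature, with 10 ug/mL donor/acceptor beads.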
# BAZ2B inh: qHTS Assay for Inhibitors of BAZ2B | AlphaScreen BAZ2B-H3K14Ac peptide displacement | AID 504333, 2011 | Bromodomain adjacent to zinc finger domain protein 2B (Homo sapiens), Q9UIF8 | actives 4.4% (n = 360,000) | Potency, µM (doses to about 114 µM), without a hit: at the top dose activity change, negative = inhibition, actives largely listed as inhibitors; note: % is set by controls: 0 for no effect and ±100 for the full control effect; nearly all actives have a fitted effect of over 60% in size
#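 AlphaScreen luminescence quantifies BAZ2B engagement of H3K14Ac peptide; the protein and biotinylated peptide are both at 50 nM final, buffer PBS pH 7.4 with 0.01% Tween-20, all steps at room temperature.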
# * marks the source's active call; other numbers are inactive results; u = inconclusive; x = no result shown; ! = not confirmed by another sample; [ ] = remark or other dose. Compounds with a hit are over-represented: about 10% of the library has one in this group of screens. Calls come from the whole dose curve; as a rule, active = well fitted curve in the direction sought with a large enough effect; inconclusive = small, poorly fitted or top-dose-only effect, or another doubt; inactive = no such curve, though single readings can be large; an effect the other way counts as inactive or inconclusive. Potency is the fitted concentration of half-maximal effect.
SMILES,GLS inhibitor,JMJD2A Tudor inh,G9a inh,HP1b binding inh,BAZ2B inh
CC(C)N(Cc1ccccc1)C(=O)C1CCCN(c2ncnc3onc(-c4ccc(F)cc4)c23)C1 (stereo not given),-6%,-7%,-24%[59 µM],34%,-1%[57.1 µM]
Cc1cc(=O)[nH]c(N2CCN(Cc3ccccc3)CC2)n1,-3%,-14%,1%[12.7 µM],18%,2%
CCCOc1ccc(C(=O)Nc2sc3c(c2C(=O)OCC)CCCCC3)cc1,-6%,16%,5%[59 µM],38%,5%
CC#C[C@@]1(O)CC[C@H]2[C@@H]3CCC4=CC(=O)CCC4=C3[C@H](c3ccc(N(C)C)cc3)C[C@]21C,x,x,5µM*,x,x
CCN(c1ccccc1)S(=O)(=O)c1ccc(Cl)c(NC(=O)CN(C)C2CCN(C)CC2)c1,-6%,u,11µM*,u,22µM*
O=C(NC(=S)Nc1ccc2c(c1)OCCO2)c1cccc2ccccc12,7%,u,40µM*,6%,u
CCc1ccc(C(c2ccccc2)c2c[nH]c3ccc(C)cc23)s1 (stereo not given),1%,56µM*,u,u,u
O=C1/C(=C/c2ccccc2F)SC(=S)N1CC(=O)N1CCCCC1c1cccnc1 (stereo not given),1%,19%,5µM*,43%,u
CC(=O)Nc1ccc(NC(=O)c2cccc(-c3cc4ccccc4oc3=O)c2)cc1,-1%,4%,1%,27%,-9%
COc1ccc(C)cc1NC(=O)C(NC(=O)c1cc(OC)c(OC)c(OC)c1)C(C)C (stereo not given),0%,40µM*,1%,u,x
CC(C)(CN1CCc2ccccc2C1)NS(=O)(=O)c1ccccc1,29%,3.2µM*,10µM*,u,-31%
CNC1CC(N)[C@H](O)[C@@H](O[C@@H]2OC(CO)C3OC4(OC(C(N)CO)C(O)C(O)C4O)O[C@@H]3[C@H]2O)C1O (stereo not given in full),-14%,x,18%[59 µM],x,x
O=C(Nc1ccc(-n2cnnn2)cc1)c1cn2ccccc2n1,-1%,-8%,-20%,31%,-7%
Cc1ccc(NC(=O)CSc2nnc3c(n2)[nH]c2ccccc23)cc1,-5%,-8%,20%,19%,-1%
Cc1cnc(CN2CCc3c([nH]c4ccccc34)C2C2CCCCC2)[nH]1 (stereo not given),-12%,-20%[57.1 µM],-3%,-6%,-18%
COc1ccc(C(=O)N2CCN(C(=O)c3ccc(-c4ccccc4)cc3)CC2)cc1OC,0%,-5%,-40%,19%,-3%
O=C1CC(SCc2nc3ccccc3[nH]2)C(=O)N1c1ccc(Cl)cc1 (stereo not given),-6%,-16%,18µM*,43%,0%
CC(C)c1nn2c(=O)cc(COC(=O)c3cccc(NC(=O)CCc4ccccc4)c3)nc2s1,1%,4%,3%[12.7 µM],26%,-11%
Cc1ccc(N=C2NC(=O)/C(=C/c3cccn3C)S2)cc1C,-6%,-25%,-4%,10%,-13%
CSCC(=O)N1CCC(n2nccc2NC(=O)c2ccc3c(c2)OCO3)CC1,0%,u,45µM*,8%,1%
COc1ccc(C2C(C(=O)c3ccc(C)o3)=C(O)C(=O)N2Cc2cccnc2)cc1 (stereo not given),-29%,35µM*,50µM*,16%,-17%
Cc1ccc(CN2CCN(/N=C/c3ccc(C(=O)O)cc3)CC2)cc1,8%,-19%,7.9µM*,6%,-7%
C[C@@H]1CN([C@H](C)CO)C(=O)Cc2cc(NC(=O)Cn3cnnn3)ccc2O[C@@H]1CN(C)Cc1ccc(Cl)c(Cl)c1,9%,-28%,x,5%,x
COc1ccccc1Nc1nc(-c2sc(NC(=O)c3cccc(Cl)c3)nc2C)cs1,x,x,32µM*,x,u
O=C(CSc1nnc(-c2ccccc2F)o1)NC1CCCCC1,1%,-14%,2%,33%,9%
SMILES,GLS inhibitor,JMJD2A Tudor inh,G9a inh,HP1b binding inh,BAZ2B inh
CC1CCCC(C)N1S(=O)(=O)c1ccc(NC(=O)CNC2CCCC2)cc1 (stereo not given),0%,-17%,45µM*,2%,-4%
COCC1=C(C(=O)OC(C)OC(=O)OC(C)C)N2C(=O)C(NC(=O)/C(=N/OC)c3csc(N)n3)[C@H]2SC1 (stereo not given in full),-2%,x,x,x,x
O=C(Nc1cccc(F)c1)N1CCC2(CCNCC2)CC1,x,x,-4%[12.7 µM],x,x
O=C(CN1C(=O)/C(=C2\SC(=S)N(C3CCS(=O)(=O)C3)C2=O)c2ccccc21)Nc1ccccc1 (stereo not given),-9%,-9%,25µM*,-11%,6%
COc1cccc(CNC(=O)c2sc3ncccc3c2-n2c(C)ccc2C)c1OC,3%,u,u,15%[57 µM],-28%
O=C(c1ccco1)N(Cc1cccc([N+](=O)[O-])c1)c1ccc(Br)cc1,6%,u,x,-2%,50µM*
COc1ccc(CN2CCN(S(=O)(=O)c3ccccc3)CC2)c(OC)c1OC,4%,22µM*,x,u,x
CC(=O)Nc1nc(C)c(-c2csc(Nc3ccccn3)n2)s1,2%,-15%,-32%,18%,u
O=C1C=CC(=O)N1,16%,-35%,2µM*,u,11%
CC(C)(C)c1onc(OCP(=O)(O)O)c1CC(N)C(=O)O (stereo not given),x,x,5.3µM*,x,x
CCc1ccc(CNc2ncnc3onc(-c4ccc(Cl)cc4)c23)cc1,-9%,15%,16%[59 µM],54%,8%
COc1ccccc1C(=O)N/C(=C/c1cccc([N+](=O)[O-])c1)C(=O)Nc1cccc(C(=O)O)c1,-15%,13µM*,2%,-2%,-1%
CC[n+]1c(/C=C(\C)SC)sc2ccccc21,8%,u,79µM*,34%,79µM*
CC(C)(C)OC(=O)N/N=C/c1cccc([N+](=O)[O-])c1,6%,-1%,50µM*,26%,x
O=C(CSc1nc2ccccc2s1)N/N=C/c1ccccc1C(=O)O,5%,-16%,-1%,41%,-9%
COc1ccccc1Nc1nc(N)nc(CN2CCC(C)CC2)n1,0%,u,-7%[59 µM],14%,-26%
COc1ccc(N2C(=O)CC(N3CCN(C(=O)c4ccco4)CC3)C2=O)cc1 (stereo not given),10%,-10%,56µM*,2%,-11%
COc1ccc(CNC(=O)c2ccc(-c3nc(CSc4ccc(C)cc4)c(C)o3)cc2)c(OC)c1,1%,-16%,-38%[59 µM],27%,-14%
CCCCSCc1nc2ccccn2c1Br,-13%,-8%,13µM*,62%,-37%
Cc1cccnc1NC(=O)c1ccc(NS(=O)(=O)c2ccc3[nH]c(=O)[nH]c3c2)cc1,12%,-7%,11%,18%,11%
COC(=O)c1sccc1NC(=S)N1CCCCC1C (stereo not given),0%,14%[57.1 µM],u,54%,2%
c1ccc(-c2ccccc2OCCOCCN2CCCCC2)cc1,10%,3.2µM*,u,u,-15%
O=C(CN1CCN(Cc2ccc3c(c2)OCO3)CC1)N1CCc2[nH]c3ccc(F)cc3c2C1,-4%,u,u,-25%,u
